TTR transcr act = activators of transthyretin transcription; AID 1117267; SH-SY5Y TTR promoter Gaussia luciferase, luminescence; 100% = recombinant luciferase protein wells; hit rate 1.3% among 92,000; activation, % at 16.7 µM;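 active = activation above the mean of all tested compounds plus 3 SD, cut at about 9.5% in these data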;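 also: cells exposed to compounds for one day before reading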
TTR inh HuH7 = HuH7 TTR transcription inhibition, counter-screen; AID 1117279; hit rate 4% among 1,100; inhibition, % at 16.7 µM; HuH7 TTR promoter-Gaussia luciferase reporter, luminescence; shares compounds with TTR transcr act;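 active = average inhibition above the solvent-only control wells' mean plus 3 SD, cut at about 15% in these data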;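 also: inhibitors lower well luminescence so higher value means more inhibition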
TTR up confirm = confirmation of human transthyretin transcription activators. shares compounds with TTR transcr act. SHSY5Y TTR promoter Gaussia luciferase, luminescence; 100% = purified Lucia enzyme wells, no cells. activation, % at 16.7 µM. 1,100 tested, under 10 active;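 active = mean activation above a set limit taken from the earlier primary screen, cut at about 11% in these data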
Each line names hits and unclear results; the compound was inactive in the other large screens (follow-up assays come after a bar, where shown). This excerpt belongs to a sample that is enriched for hits.

CCN(C(=O)c1cc(S(=O)(=O)N2CCCCC2)c[nH]1)c1ccc(OC)cc1	none
Cc1cccc(NC(=O)CCCCCN2C(=O)[C@@H]3Cc4ccccc4CN3C2=O)c1	TTR transcr act 14 | TTR inh HuH7 inactive | TTR up confirm inactive
CC/C=C\[C@H](O)[C@H](O)C1=C(C)C(=O)[C@]2(O1)C(=O)N[C@@](OC)(C(=O)c1ccccc1)[C@@H]2O	none
C[C@@H]1CCN(C2CC2)S(=O)(=O)c2c(cccc2N2CCC[C@H]2CO)O1	none
CC(C)Oc1ccc(S(=O)(=O)N2CCCCCC2)c2ccccc12	none
O=S(=O)(NCc1cccs1)NCc1ccccc1F	none
COCCCNCCCCOc1ccccc1-c1ccccc1	none
CCOc1cc(C(=O)NCCc2ccc(S(N)(=O)=O)cc2)cc(OCC)c1OCC	TTR transcr act 19 | TTR inh HuH7 inactive | TTR up confirm inactive
Fc1ccc(CNCc2ccc3c(c2)OCO3)cc1	none
S=C(Nc1cc(Cl)cc(Cl)c1)NC(c1ccccc1)c1ccccc1	none
CN(C)[C@@H]1CCN(c2cccc3c2S(=O)(=O)N2CC[C@H](C2)O3)C1	none
Cc1cc(C)nc(NS(=O)(=O)c2ccc(NC(=O)C3CC3)cc2)n1	TTR transcr act 24 | TTR inh HuH7 inactive | TTR up confirm inactive
CCN(c1ccccc1)S(=O)(=O)c1ccc(C(=O)NCCc2ccc(S(N)(=O)=O)cc2)cc1	none
CCOC(=O)CC[C@@]1(C(=O)OCC)C[C@@H](CC(=O)NCC23CC4CC(CC(C4)C2)C3)C(=O)N2CCCC=C21	none
Cn1c(=O)c2cccnc2c(=O)n1C	none
CNC(=S)N/N=C/c1c(C(=O)OC)cnn1-c1ccc(Cl)cc1	none
COc1ccc(CCNC(=O)Cn2nnc(-c3ccccc3F)n2)cc1OC	none
CC(C)(C)OC(=O)CNC(=O)c1nc[nH]c1C(=O)N1CCN(c2ccccc2)CC1	none
O=C1CCCC2=C1CC(C(=O)OCc1ccccc1)C(=O)N2Cc1ccccc1 (stereo not drawn)	none
CCN1CCN(c2nc(Nc3ccccc3)nc(N)c2[N+](=O)[O-])CC1	none
Cn1cc(S(=O)(=O)NC[C@H]2O[C@@H](n3ccc(=O)[nH]c3=O)[C@H](O)[C@@H]2O)cn1	none
O=C1C(Cc2ccccc2O)NC(=S)N1c1ccccc1 (stereo not drawn)	none
C=CCN1C(=O)[C@H](CC(=O)NCCCCc2ccccc2)[C@@]2(C(=O)OCC)CCCC=C12	none
COc1ccc(CCN=C(N)NS(=O)(=O)c2cccs2)cc1OC	none
CCN1C(=O)N(c2cccc3ccccc23)C(C)=CC1(C)C	TTR transcr act 28 | TTR inh HuH7 inactive | TTR up confirm inactive
CCOc1ccc(/C=N/n2nnnc2N)cc1O	none
CC(C)CCN(C(=O)c1ccncc1)c1c(N)n(Cc2ccccc2)c(=O)[nH]c1=O	none
COc1ccc(OC)c(CNS(=O)(=O)c2ccccc2Br)c1	none
O=C(C(c1ccccc1)c1ccccc1)N1CCN(CCN2C(=O)c3cccc4cccc(c34)C2=O)CC1	none
O=C1[C@H]2[C@@H](c3ccc(Cl)cc3)N3C(=O)N(c4cccc(Cl)c4)C(=O)[C@@]3(Cc3ccccc3)[C@H]2C(=O)N1C1CCCCC1	TTR transcr act 16 | TTR inh HuH7 inactive | TTR up confirm inactive
COc1ccc(NC(=O)CCc2nc(-c3ccccc3F)no2)cc1	TTR transcr act 9.9 | TTR inh HuH7 inactive | TTR up confirm inactive
CCOC(=O)C1C(=O)CC(C)(O)C(C(=O)OCC)C1c1cccc(OC)c1 (stereo not drawn)	none
Cc1cc(N2CCOCC2)nc2ccc(NC(=O)C3CCCCC3)cc12	none
CCN(CC)S(=O)(=O)c1ccc(Cc2ncc(C(F)(F)F)cc2Cl)s1	TTR transcr act 9.9 | TTR inh HuH7 inactive | TTR up confirm inactive
O=C(NCCc1c[nH]c2ccccc12)OCc1cn(Cc2ccc(C(F)(F)F)cc2)nn1	none
CC(C)NC(=O)N(C)C[C@H]1Oc2c(NC(=O)Nc3ccccc3)cccc2C(=O)N([C@H](C)CO)C[C@@H]1C	none
c1ccc(-c2nc3c(ccc4ccccc43)[nH]2)nc1	none
CC(C)Cn1c(SC(C)C(=O)Nc2ccc(N3CCOCC3)cc2)nc2ccccc21 (stereo not drawn)	none
CC1=C(C(=O)Nc2ccccc2C)C(c2ccccc2)NC(=O)N1 (stereo not drawn)	none
Cc1cccc(OCC(=O)OCC(=O)c2c(N)n(C)c(=O)n(C)c2=O)c1	TTR transcr act 11.4 | TTR inh HuH7 inactive | TTR up confirm inactive
COc1cc(C(=O)NC2CCCCN(Cc3ccc(Cl)cc3)C2=O)cc(OC)c1OC (stereo not drawn)	none
CC1Cc2ccccc2N1C(=O)CSc1nnnn1C (stereo not drawn)	none
O=C(CCc1ccc(S(=O)(=O)N2CCOCC2)cc1)OCC(=O)c1ccccc1	none
CCN(Cc1ccccc1)C(=O)CCc1nc(CN2CCN(C(=O)c3ccc([N+](=O)[O-])cc3)CC2)no1	none
CCOc1ccc2nc(NC(=O)CSc3nc(SC)ns3)sc2c1	TTR transcr act 20 | TTR inh HuH7 inactive | TTR up confirm inactive
COCCNC(=O)C(c1ccc(F)cc1)N(CC1CCCO1)C(=O)CCC(=O)Nc1ccccn1 (stereo not drawn)	none
CCOC(=O)C1CCN(C(=O)CN(c2ccc(Cl)c(C(F)(F)F)c2)S(C)(=O)=O)CC1	none
COc1ccc(/C(O)=C2/C(=O)C(=O)N(CCCN3CCOCC3)C2c2ccc(N(C)C)cc2)cc1 (stereo not drawn)	none
COCCNC(=O)CN(CC1CCCO1)C(=O)CCC(=O)Nc1ccccn1 (stereo not drawn)	TTR transcr act 16.2 | TTR inh HuH7 inactive | TTR up confirm inactive
Cc1cc(N2CCN(C)CC2)nc2ccc(NC(=S)NCCN3CCc4ccccc4C3)cc12	none
CCN1CCCC(NC(=O)c2scc3c2CCCC3)C1 (stereo not drawn)	none
Cc1nc(Nc2ccc(Cl)c(Cl)c2)sc1C(=O)Nc1ccccc1	none
Cc1ccc(Cc2c(-c3ccccc3)nc3ccc(Br)cn23)cc1	none
CCOc1ccc(Br)cc1C1=NN(C(C)=O)C(c2ccc([N+](=O)[O-])s2)O1 (stereo not drawn)	none
COc1ccc(/C=C/C(=O)OCC(=O)c2c(N)n(C)c(=O)n(C)c2=O)c(OC)c1	TTR transcr act 9.8 | TTR inh HuH7 inactive | TTR up confirm inactive
CC(=O)Nc1ccc(NC(=O)Nc2ccc3c(c2)N(C)C(=O)CS3)cc1	TTR transcr act 10 | TTR inh HuH7 inactive | TTR up confirm inactive
N/C(=N\O)c1cccc(CS(=O)(=O)c2ccccn2)c1	TTR transcr act 10.0 | TTR inh HuH7 inactive | TTR up confirm inactive
CC1(C)CC(=O)C2=C(C1)OC(N)=C(C#N)[C@@H]2c1ccccc1[N+](=O)[O-]	none
CCCN1Cc2cccc(C(=O)N3CCN(c4ccc(F)cc4)CC3)c2C1=O	none
Cc1ccc(NC(=O)Cc2n[nH]c(=S)n2C)cc1	TTR transcr act 10.7 | TTR inh HuH7 inactive | TTR up confirm inactive
Cc1nnc(SCc2nc3ccccc3[nH]2)s1	none
COc1cccc(NC(=O)CN(C)C(=O)CSCC(=O)Nc2ccc(C)cc2)c1	none
Clc1ccc(CNc2ccc3nnc(-c4ccccc4)n3n2)cc1	none
O=[N+]([O-])c1cc(Cl)ccc1-c1nc(-c2ccncc2)no1	TTR transcr act 10 | TTR inh HuH7 inactive | TTR up confirm inactive
COC(=O)c1cccc(NC(=S)Nc2cccc(Cl)c2Cl)c1	none
CCOC(=O)C1=C(c2ccccc2)NC(=O)NC1c1ccc(OC)cc1 (stereo not drawn)	none
O=c1nc(-c2ccccc2)nc(-c2ccccc2)[nH]1	none
NNS(=O)(=O)c1ccc(Cc2ncc(C(F)(F)F)cc2Cl)s1	none
COc1ccc(OC)c(N=C(C)C2=C(O)COC2=O)c1	none
CC(C)(C)c1csc(CS(=O)(=O)c2ccccn2)n1	none

Compound activity deposited in PubChem by The Scripps Research Institute Molecular Screening Center.
